Our source for the max response and Potency values is PubChem BioAssay AID652283 (National Center for Advancing Translational Sciences (NCATS), 2013).

Inconclusive results are not listed. Values without a mark were called inactive. Calls of active or inactive are those of the source. Calls come from the whole dose curve; as a rule, active = well fitted inhibition curve with a large enough effect; inconclusive = small, poorly fitted or top-dose-only effect; inactive = no such curve, though single readings can be large or run the other way.

The nature of the assay: qHTS Assay for Lipid Storage Modulators: COS7 Assay against Probe and Analogs. To be noted: COS7 lipid droplet area, BODIPY imaging, 18 h; cells loaded with 400 µM oleic acid. The essentials: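 Lipid droplets, stained with BODIPY 493/503 (nuclei with Hoechst), were counted from microscope images by visual examination and image segmentation. Before fixation, COS7 cells had 17-18 h compound exposure with 400 microM oleic acid in 5% FBS medium, 0.2% DMSO.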
In general terms: qHTS replaces the single test concentration by a dilution series.
Turning to `O=C(NC1CCCc2c1cnn2-c1ccc(F)cc1F)c1cnon1` (stereo unspecified), the max response is 13.2%.
In the case of `CCOc1ccc(CCNC(=O)c2cc3ccccc3o2)cc1OCC`, the Potency was 29.6 µM (active).
Take `CCOC(=O)C1CCN(C(=O)C(C)(C)NC(=O)Nc2ccc(C#N)cc2)CC1`: the max response is -15.2%.
Turning to `O=C(CCCCCCC(=O)Nc1ccccc1)NO`, the max response is -18.2%.
Same read-out and setting: for `Cc1cc2c(cc1C1(c3ccc(C(=O)O)cc3)CC1)C(C)(C)CCC2(C)C` the value was -1.19%; for `CCOc1ccc(CCNC(=O)c2cc3sccc3[nH]2)cc1OCC`, -4.32%.
`O=C(c1cc2sccc2n1Cc1ccccc1)N(CCc1ccc(O)c(O)c1)Cc1ccccc1`: the max response was 10.7%.
For `CCOC(=O)C1CCN(C(=O)C(C)(C)NC(=O)Nc2ccc(Cl)cc2Cl)CC1`, the Potency was 6.62 µM (active).
`CCOC(=O)C1CCN(C(=O)C2(NC(=O)Nc3ccc(F)cc3F)CCCCC2)CC1`: the Potency is 16.6 µM (active).
With `CCOc1ccc(CCNC(=O)C2(c3ccccc3)CC2)cc1OCC`, the max response is 2.24%.
Take `O=C(NC1CCCc2c1cnn2-c1ccc(F)cc1F)c1cccc(=O)[nH]1` (stereo unspecified): the max response is 14.9%.
As for `CCOc1ccc(CCNC(=O)c2cc3ccccc3n2Cc2cc(C)cc(C)n2)cc1OCC`, the Potency was 1.48 µM (active).
As for `O=C(NC1CCCc2c1cnn2-c1ccc(F)cc1F)c1cccs1` (stereo unspecified), the max response is -60.6%.
Same read-out and setting: under `CCOc1ccc(CCNC(C)=O)cc1OCC` stands -6.62%.
Take `CCOc1ccc(CCNC(=O)c2cc3c(s2)CCC3)cc1OCC`: the Potency was 11.8 µM (active).
With `CCOC(=O)C1CCN(C(=O)C(C)(C)NC(=O)Nc2ccccc2Cl)CC1`, the Potency is 13.2 µM (active).
